Data as given in PubChem BioAssay (Tox21).
Records with an inconclusive call do not appear. Where a call stands in place of a potency, no number is given. Values without a mark were called inactive. The source made the active and inactive calls. Unless noted, the call rests on the fitted dose curve; in most records, active means well fitted curve in the direction sought with a large enough effect in the repeat runs; inconclusive means weak or mixed curves; inactive means no such curve, though single readings can be large; an effect the other way counts as inactive or inconclusive.

Key:
[1] = qHTS assay to identify small molecule agonists of the vitamin D receptor (VDR) signaling pathway - cell viability counter screen (AID 743224); further: series mostly up to about 63 µM; nearly all actives have a fitted effect of over 50% in size
Summary of the method: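 In parallel with the bla FRET readout, cytotoxicity toward VDR-bla cells after 16 h compound exposure was assessed by CellTiter-Glo, with luminescence recorded after a 30 min room-temperature incubation.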

[2] = qHTS assay to identify small molecule antagonists of the vitamin D receptor (VDR) signaling pathway - cell viability counter screen (AID 743225); further: nearly all actives have a fitted effect of over 50% in size
Summary of the method: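 Cytotoxicity counter screen read by CellTiter-Glo luminescence (30 min, room temperature) in the same wells as the VDR-bla antagonist readout. HEK 293T VDR-UAS-bla cells had 16 h at 37C with compound and 3 nM (final) 1-alpha,25-dihydroxyvitamin D3, then 2 h with FRET substrate.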

[3] = qHTS assay to identify small molecule agonists of the NFkB signaling pathway (AID 1159509; active means well fitted curve in the direction sought with a large enough effect in the signal ratio in the repeat runs, not every such curve was filed as active; the % refers to the signal ratio; further: series mostly up to about 61 µM)
Summary of the method: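 Agonist activity was read as beta-lactamase-driven FRET change (460 and 530 nm emission, 405 nm excitation) following 1.5 hr substrate loading at room temperature. Beforehand, ME-180 NFkB-bla reporter cells were treated with compounds for 5 hr at 37 C.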

[4] = qHTS assay to identify small molecule agonists of the NFkB signaling pathway - cell viability counter screen (AID 1159515; calls by dose curve; further: series mostly up to about 61 µM; nearly all actives have a fitted effect of over 55% in size)
Summary of the method: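 Plate 2,000 NFkB-bla ME-180 cells/well; incubate overnight. Add compounds, 5 hr at 37 C. Add FRET substrate, 1.5 hr RT. Add CellTiter-Glo, 30 min RT; read luminescence.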

[5] = qHTS assay to identify small molecule agonists of the endoplasmic reticulum stress response signaling pathway (AID 1159516; active means well fitted activation curve with a large enough effect in the signal ratio in the repeat runs, not every such curve was filed as active; the % refers to the signal ratio)
Summary of the method: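 Beta-lactamase expression from the ER stress response element in HeLa reporter cells is quantified with the LiveBLAzer B/G FRET substrate, read at 405 nm excitation after 2 hr at room temperature, following 5 hr compound treatment at 37 C.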

[6] = qHTS assay to identify small molecule agonists of the endoplasmic reticulum stress response signaling pathway - cell viability counter screen (AID 1159517; calls by dose curve; further: series mostly up to about 61 µM; nearly all actives have a fitted effect of over 50% in size)
Summary of the method: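 In parallel with the ESRE reporter read, cytotoxicity was scored by CellTiter-Glo luminescence (30 min, room temperature) on HeLa ESRE-bla cells dosed for 5 hr.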

[7] = qHTS assay to identify small molecule antagonists of the retinoid-related orphan receptor gamma (ROR-gamma) signaling pathway - cell viability counter screen (AID 1159520); further: nearly all actives have a fitted effect of over 50% in size
Summary of the method: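 Tet-on ROR gamma CHO cells were given compounds for 2 hr, then doxycycline hyclate at 1 uM final, and incubated 16 hr at 37 C. Viability was measured as ATP content by CellTiter-Glo luminescence.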

[8] = qHTS assay to identify small molecule agonists of the AP-1 signaling pathway - cell viability counter screen (AID 1159525; calls by dose curve; further: nearly all actives have a fitted effect of over 55% in size)
Summary of the method: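 Same-well cytotoxicity counter screen of the Tox21 10K library in ME-180 cells. The readout is ATP-dependent luminescence after 5 h compound treatment. Data are normalised to DMSO and tetra n-octyl ammonium bromide controls.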

[9] = qHTS assay to identify small molecule agonists of the AP-1 signaling pathway (AID 1159526; calls by dose curve)
[10] = qHTS assay to identify small molecule agonists of the RXR signaling pathway - cell viability counter screen (AID 1159529)
Summary of the method: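 CellTiter-Glo luminescence gave viability in the wells also read for beta-lactamase. Cells (RXR-alpha-UAS-bla HEK 293T, 2% charcoal-stripped FBS medium) had 5 hr plating, then 16 hr compound exposure at 37 C; tetraoctyl ammonium bromide served as positive control.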

[11] = qHTS assay to identify small molecule antagonists of the retinoid acid receptor (RAR) signaling pathway - cell viability counter screen (AID 1159551); further: nearly all actives have a fitted effect of over 35% in size
Summary of the method: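 Viability of C3RL4 cells is quantified from ATP by luminescence after 6 h treatment at 37 C with compounds and 1 uM retinol.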

[12] = qHTS assay to identify small molecule agonists of the retinoic acid receptor (RAR) signaling pathway (AID 1159553); further: potency means the concentration at half of the fitted maximal effect
Summary of the method: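 Compounds dissolved in DMSO were pinned onto C3RL4 cells seeded the previous day, and plates were held 6 hr at 37 C. RARE-driven luciferase output was then read by luminescence.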

[13] = qHTS assay to identify small molecule antagonists of the estrogen related receptor (ERR) signaling pathway from Tox21 library - cell viability counter screen (AID 1224834); further: nearly all actives have a fitted effect of over 30% in size
Summary of the method: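 In this quantitative HTS format, ERR cells receive compounds in DMSO and are incubated for 17.5 h at 37 C. Live-cell protease activity is then detected with CellTiter-Fluor.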

[14] = target: Retinoic acid receptor RXR-alpha (Homo sapiens) (UniProt P19793); assay: qHTS assay to identify small molecule agonists of the RXR signaling pathway (AID 1159527; calls by dose curve; further: nearly all actives have a fitted effect of over 35% in size)
Summary of the method: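 Agonist-mode beta-lactamase reporter assay: HEK 293T RXR-alpha-UAS-bla cells treated 16 hr at 37 C with compounds, 9-cis retinoic acid as positive control. LiveBLAzer FRET substrate, 405 nm excitation, 460/530 nm emission.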

[15] = qHTS assay to identify small molecule antagonists of the retinoic acid receptor (RAR) signaling pathway (AID 1159552; further: nearly all actives have a fitted effect of over 50% in size)
Summary of the method: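 Luminescent RARE reporter read-out in C3RL4 cells: 6 hr co-treatment at 37 C of test compounds with retinol at 1 uM final. Cells plated overnight beforehand; luciferase reagent incubated 30 min at room temperature before reading.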

[16] = target: Nuclear receptor ROR-gamma (Homo sapiens) (UniProt P51449); assay: qHTS assay to identify small molecule antagonists of the retinoid-related orphan receptor gamma (ROR-gamma) signaling pathway (AID 1159521)
Summary of the method: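 Antagonist read-out: drop in luminescence (ONE-Glo) from an RORE-LUC reporter in CHO cells with doxycycline-inducible ROR-gamma; 2 hr compound pretreatment, 1 uM doxycycline, 16 hr incubation at 37 C.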

Sequence of Retinoic acid receptor RXR-alpha (Homo sapiens) (P19793 whole entry, looked up): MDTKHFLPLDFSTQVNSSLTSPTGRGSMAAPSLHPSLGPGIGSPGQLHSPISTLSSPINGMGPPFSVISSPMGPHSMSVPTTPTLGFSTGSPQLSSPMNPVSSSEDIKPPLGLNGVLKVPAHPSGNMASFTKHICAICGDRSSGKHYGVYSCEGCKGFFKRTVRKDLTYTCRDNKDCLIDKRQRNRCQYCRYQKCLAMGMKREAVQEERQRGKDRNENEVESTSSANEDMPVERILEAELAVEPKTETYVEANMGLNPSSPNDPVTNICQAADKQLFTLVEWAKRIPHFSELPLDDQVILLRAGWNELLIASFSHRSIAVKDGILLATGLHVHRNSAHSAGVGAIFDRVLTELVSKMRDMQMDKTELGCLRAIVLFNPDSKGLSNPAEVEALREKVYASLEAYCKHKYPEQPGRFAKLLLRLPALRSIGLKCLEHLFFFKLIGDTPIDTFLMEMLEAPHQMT

## O=c1oc2c(O)c(O)cc3c(=O)oc4c(O)c(O)cc1c4c23
[1]
  Potency: inactive
[2]
  Potency: inactive
[3]
  outcome: inactive
[4]
  outcome: inactive
[5]
  outcome: inactive
[6]
  outcome: inactive
[7]
  activity, negative = cytotoxicity: 0.685% [at 19 µM]
[8]
  viability change, negative = cytotoxic: 7.4% [at 15.8 µM]
[9]
  activation: 21.4% [at 15.8 µM]
[10]
  activity change, negative = cytotoxicity: 8.17% [at 15.8 µM]
[11]
  activity change, negative = cytotoxicity: -0.41% [at 19 µM]
[12]
  Potency: inactive
[13]
  viability change, negative = cytotoxic: -2.26% [at 19 µM]

## FC(F)(F)c1ccccc1
[2]
  Potency: inactive
[3]
  outcome: inactive
[4]
  outcome: inactive
[5]
  outcome: inactive
[6]
  outcome: inactive
[7]
  Potency: inactive
[8]
  outcome: inactive
[9]
  Potency: inactive
[14]
  Potency: inactive
[10]
  Potency: inactive
[11]
  outcome: inactive
[12]
  Potency: inactive
[13]
  Potency: inactive

## CN(C)Cc1ccccc1
[2]
  Potency: inactive
[3]
  outcome: inactive
[4]
  outcome: inactive
[5]
  outcome: inactive
[6]
  outcome: inactive
[7]
  Potency: inactive
[9]
  Potency: inactive
[14]
  Potency: inactive
[10]
  Potency: inactive
[11]
  outcome: inactive
[15]
  Potency: inactive
[12]
  Potency: inactive
[13]
  Potency: inactive

## CC(C)(CO)[C@@H](O)C(=O)NCCC(=O)O
[1]
  Potency: inactive
[2]
  Potency: inactive
[3]
  outcome: inactive
[4]
  outcome: inactive
[5]
  outcome: inactive
[6]
  outcome: inactive
[7]
  Potency: inactive
[9]
  Potency: inactive
[10]
  Potency: inactive
[11]
  outcome: inactive
[15]
  Potency: inactive
[12]
  Potency: inactive

## CC(C)C[C@H](NC(=O)OCC1c2ccccc2-c2ccccc21)C(=O)O
[1]
  Potency: inactive
[2]
  Potency: inactive
[3]
  outcome: inactive
[4]
  outcome: inactive
[5]
  outcome: inactive
[7]
  Potency: inactive
[16]
  Potency: inactive
[8]
  outcome: inactive
[10]
  Potency: inactive
[11]
  outcome: inactive
[12]
  Potency: 1720 nM (active)
[13]
  Potency: inactive

## CC(=O)N[C@@H](CC(C)C)C(=O)O
[1]
  Potency: inactive
[2]
  Potency: inactive
[3]
  outcome: inactive
[4]
  outcome: inactive
[5]
  outcome: inactive
[6]
  outcome: inactive
[7]
  Potency: inactive
[8]
  outcome: inactive
[9]
  Potency: inactive
[14]
  Potency: inactive
[11]
  outcome: inactive
[15]
  Potency: inactive
[12]
  Potency: inactive
[13]
  Potency: inactive

## C=Cc1ccccc1
[2]
  Potency: inactive
[3]
  outcome: inactive
[4]
  outcome: inactive
[5]
  outcome: inactive
[6]
  outcome: inactive
[7]
  Potency: inactive
[8]
  outcome: inactive
[9]
  Potency: inactive
[14]
  Potency: inactive
[11]
  outcome: inactive
[12]
  Potency: inactive
[13]
  Potency: inactive

## C=C(C)C(=O)OCCOP(=O)(O)O
[1]
  Potency: inactive
[2]
  Potency: inactive
[3]
  outcome: inactive
[4]
  outcome: inactive
[5]
  outcome: inactive
[6]
  outcome: inactive
[7]
  Potency: inactive
[8]
  outcome: inactive
[9]
  Potency: inactive
[10]
  Potency: inactive
[11]
  outcome: inactive
[12]
  Potency: inactive

## OCCN(CCO)c1ccccc1
[1]
  Potency: inactive
[2]
  Potency: inactive
[3]
  outcome: inactive
[4]
  outcome: inactive
[5]
  outcome: inactive
[6]
  outcome: inactive
[7]
  Potency: inactive
[8]
  outcome: inactive
[9]
  Potency: inactive
[14]
  Potency: inactive
[10]
  Potency: inactive
[11]
  outcome: inactive
[12]
  Potency: inactive
[13]
  Potency: inactive

## CCN1CC(CCN2CCOCC2)C(c2ccccc2)(c2ccccc2)C1=O (stereo not drawn)
[1]
  Potency: inactive
[2]
  Potency: inactive
[3]
  outcome: inactive
[4]
  outcome: inactive
[5]
  outcome: inactive
[6]
  outcome: inactive
[7]
  Potency: inactive
[8]
  outcome: inactive
[9]
  Potency: inactive
[10]
  Potency: inactive
[11]
  outcome: inactive
[15]
  Potency: inactive
[12]
  Potency: inactive
[13]
  Potency: inactive

## CC/C=C\CCOC(=O)CCCCC
[1]
  Potency: inactive
[3]
  outcome: inactive
[4]
  outcome: inactive
[5]
  outcome: inactive
[6]
  outcome: inactive
[7]
  Potency: inactive
[8]
  outcome: inactive
[9]
  Potency: inactive
[14]
  Potency: inactive
[11]
  outcome: inactive
[15]
  Potency: inactive
[12]
  Potency: inactive
[13]
  Potency: inactive

## Cc1cn([C@@H]2O[C@H](CO)[C@@H](O)[C@@H]2F)c(=O)[nH]c1=O
[1]
  Potency: inactive
[2]
  Potency: inactive
[3]
  outcome: inactive
[4]
  outcome: inactive
[5]
  outcome: inactive
[6]
  outcome: inactive
[7]
  Potency: inactive
[8]
  outcome: inactive
[9]
  Potency: inactive
[14]
  Potency: inactive
[11]
  outcome: inactive
[15]
  Potency: inactive
[12]
  Potency: inactive

## O=C(O[C@@H](C(=O)O)[C@@H](OC(=O)c1ccccc1)C(=O)O)c1ccccc1
[1]
  Potency: inactive
[2]
  Potency: inactive
[3]
  outcome: inactive
[4]
  outcome: inactive
[5]
  outcome: inactive
[6]
  outcome: inactive
[7]
  Potency: inactive
[8]
  outcome: inactive
[9]
  Potency: inactive
[14]
  Potency: inactive
[11]
  outcome: inactive
[15]
  Potency: inactive
[12]
  Potency: inactive
[13]
  Potency: inactive

## CCOc1ccc2nc(N)sc2c1
[1]
  Potency: inactive
[2]
  Potency: inactive
[3]
  outcome: inactive
[4]
  outcome: inactive
[5]
  outcome: inactive
[6]
  outcome: inactive
[7]
  Potency: inactive
[9]
  Potency: inactive
[10]
  Potency: inactive
[11]
  outcome: inactive
[12]
  Potency: 3830 nM (active)
[13]
  Potency: inactive

## CCOC(=O)c1cc(=O)c2c(OCC(COc3cccc4oc(C(=O)OCC)cc(=O)c34)OC(=O)[C@@H](N)CCCCN)cccc2o1
[1]
  Potency: inactive
[2]
  Potency: inactive
[3]
  outcome: inactive
[4]
  outcome: inactive
[5]
  outcome: inactive
[6]
  outcome: inactive
[7]
  Potency: inactive
[8]
  outcome: inactive
[9]
  Potency: inactive
[10]
  Potency: inactive
[11]
  outcome: inactive
[15]
  Potency: inactive
[12]
  Potency: inactive
[13]
  Potency: inactive

## CC(=O)N(CC(O)CN(C(C)=O)c1c(I)c(C(=O)NCC(O)CO)c(I)c(C(=O)NCC(O)CO)c1I)c1c(I)c(C(=O)NCC(O)CO)c(I)c(C(=O)NCC(O)CO)c1I (stereo not drawn)
[1]
  Potency: inactive
[2]
  Potency: inactive
[3]
  outcome: inactive
[4]
  outcome: inactive
[5]
  outcome: inactive
[6]
  outcome: inactive
[7]
  Potency: inactive
[8]
  outcome: inactive
[9]
  Potency: inactive
[10]
  Potency: inactive
[11]
  outcome: inactive
[15]
  Potency: inactive
[12]
  Potency: inactive
[13]
  Potency: inactive

## C=O
[1]
  Potency: inactive
[2]
  Potency: inactive
[3]
  outcome: inactive
[4]
  outcome: inactive
[5]
  outcome: inactive
[6]
  outcome: inactive
[7]
  Potency: inactive
[8]
  outcome: inactive
[9]
  Potency: inactive
[10]
  Potency: inactive
[11]
  outcome: inactive
[15]
  Potency: inactive
[12]
  Potency: inactive
[13]
  Potency: inactive
